The source of these data is PubChem BioAssay (NCI).

Compounds without any hit were thinned out: in the full panel of roughly 83,000, 20% have a hit.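 Assay: single dose, 48 h. Readout: percent growth (0 = no net growth; negative = cell death). Active: <10.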 Values without a mark were called inactive. Calls of active or inactive are those of the source.

The test system of the assay is TK-10 renal. In words: NCI-60 one-dose screen, 48 h (100 = growth as untreated, 0 = no growth, -100 = all killed). Conditions: 10 µM unless noted.
Consider `Cc1ccc(NC(=O)N[C@@H](Cc2cc(F)cc(F)c2)C(=O)NC2C(=O)N3CCC[C@H]3C(=O)N3CCCC[C@H]3C(=O)N[C@@H](C)C(=O)N3C[C@H](C)C[C@H]3C(=O)O[C@H]2C)c(F)c1` (some centres not stated), for which the growth is 53.9%.
The value for `COc1ccc(/C=C/C(=O)c2nnn(-c3ccc(C(=O)O)cc3)c2C)cc1OC` was 113%; that for `O=C(Nc1cc(F)cc2cccnc12)c1cnc(N2CCOCC2)cn1` was 61.6%.
The figure for `Oc1ccccc1-c1nnc(SCc2ccc(O)c3ncccc23)o1` is 43.9%; for `COc1cc(/C=C2\SC(=O)NC2=O)ccc1OCC(=O)Nc1ccc(C(=O)/C=C/c2cc3ccccc3nc2Cl)cc1` it is 104%; for `Nc1nc(-c2cccc([N+](=O)[O-])c2)c(N=Nc2ccccc2Cl)s1` it is 85.7%.
The figure for `Oc1ccc(-c2nnc(SCc3ccc(O)c4ncccc34)o2)cc1` is 13.6%.
For `C[C@H]1[C@H](C)CC[C@]2(COC(=O)c3cccnc3)CC[C@]3(C)C(=CC[C@@H]4[C@@]5(C)CCCNC(C)(C)[C@@H]5CC[C@]43C)[C@H]12`, the growth was 79.9%.
With `O=c1[nH]c2cc(Cl)ccc2n1C1CCN(c2ccc3nnc(Cl)n3n2)CC1`, the growth is 92.9%.
The value for `COc1ccc(N2CCN(C(=O)CSc3ccc(-c4nc5cc(C)c(C)cc5[nH]4)cn3)CC2)cc1` was 101%.
The figure for `Cc1cc(F)cc(NS(=O)(=O)c2ccc(-c3cnc(C4CC4)o3)cc2)c1` is 53.5%; for `Oc1ccc(CSc2nnc(-c3ccncc3)o2)c2cccnc12` it is 34.6%.
The value for `O=C(COc1ccc(/C=C2\SC(=O)NC2=O)cc1)Nc1ccc(C(=O)/C=C/c2cc3ccccc3nc2Cl)cc1` was 89.8%; that for `O=C(Nc1cccc(Cl)c1)Nc1nc2ccc([N+](=O)[O-])cc2s1` was -2.79% (active).
Take `Cn1cc(-c2nn3cc(-c4cccnc4)nc3s2)c2cc(F)ccc21`: the growth was 129%.
The value for `COc1ccc(CCN2C(=O)/C(=C/c3nc(CO)cs3)SC2=S)cc1` was 61.6%.
The figure for `C/C(=N\NC(=S)Nc1ccc(Br)cc1)c1cc2ccccc2oc1=O` is 42.4%.
The figure for `O=C1[C@H]2Cc3c([nH]c4ccccc34)[C@@H](c3ccc(Cl)cc3)N2C(=O)CN1C1CCN(Cc2c(Cl)cccc2Cl)CC1` is 107%.
`O=C1[C@H]2Cc3c([nH]c4ccccc34)[C@@H](c3c(Cl)cccc3Cl)N2C(=O)CN1C1CCN(Cc2ccccc2)CC1`: the growth is 46.2%.
On to `Oc1ccccc1-c1nnc(SCc2ccc(O)c3ncccc23)n1-c1ccccc1`, for which the growth was 18.9%.
The value for `CC1=C2C(=C[C@@](C)(COS(N)(=O)=O)[C@@H]2O)C(=O)[C@](C)(O)C12CC2` was 95.9%; that for `CC1(COc2ccc3ncc(C#Cc4cncc(C(=O)Nc5cc(C(C)(C)C)on5)c4)n3n2)COC1` was 91.6%; that for `NC(=S)N/N=C(/C=C/c1cn(-c2ccccc2)nc1-c1ccc(Cl)cc1)c1cc2ccccc2oc1=O` was 89.9%.
The figure for `O=C(/C=C1\C=CN(CCCCO)c2ccccc21)n1ccc2ccccc21` is 117%.
The value for `Cc1cc(NS(=O)(=O)c2ccc(-c3cnc(C4CC4)o3)cc2)ccc1I` was 75.6%; that for `Oc1ccc(CSc2nnc(-c3ccccc3)o2)c2cccnc12` was 28.6%; that for `CS(=O)(=O)c1ccc2c(c1)c1c(n2S(=O)(=O)c2ccc(Cl)cc2)CCCC1` was 65.7%.
With `CN(C)C(=O)c1ccccc1-n1cnc2ccccc2c1=O`, the growth is 97.6%.
Turning to `O=C(Nc1cc(Cl)cc(Cl)c1)Nc1nc2ccc([N+](=O)[O-])cc2s1`, the growth was -1.5% (active).
The value for `C#C[C@]1(O)CC[C@H]2[C@@H]3CC=C4c5sc(Nc6ccc(OC)nc6)nc5CC[C@]4(C)[C@H]3CC[C@@]21C` was 124%; that for `CCOc1ccc2nc(NC(=O)Nc3ccccc3C)sc2c1` was 64.5%; that for `CN(c1ccc(Br)cc1)S(=O)(=O)c1ccc(-c2cnc(C3CC3)o2)cc1` was 87.6%.
The value for `Cc1cc(Cl)cc(NS(=O)(=O)c2ccc(-c3cnc(C4CC4)o3)cc2)c1` was 83.5%.
The value for `N/C(=N\c1nc2ccc([N+](=O)[O-])cc2s1)C(Cl)(Cl)Cl` was 78.3%; that for `CS(=O)c1nccc(-c2c(-c3ccc(F)c(OCCc4ccc(F)cc4)c3)nc3sccn23)n1` (configuration not stated) was 107%; that for `CN(c1ccc(F)cc1)S(=O)(=O)c1ccc(-c2cnc(C3CC3)o2)cc1` was 91.9%.
On to `Cc1cn(-c2cc(NC(=O)c3cncc(C#Cc4cnc5ccc(OCCCS(C)(=O)=O)nn45)c3)cc(C(F)(F)F)c2)cn1`, for which the growth is 33.8%.
